G9a inh = qHTS Assay for Inhibitors of Histone Lysine Methyltransferase G9a; Histone-lysine N-methyltransferase EHMT2 (Homo sapiens), Q96KQ7; G9a H3K9 monomethylation, AlphaScreen, 2 h; Potency, µM (top dose mostly 102 µM), usual class: inhibitors; hit rate 8.8% among 350,000; AID 504332, 2011; also: nearly all actives have a fitted effect of over 75% in size
Target sequence (Q96KQ7 913-1193 limits assumed): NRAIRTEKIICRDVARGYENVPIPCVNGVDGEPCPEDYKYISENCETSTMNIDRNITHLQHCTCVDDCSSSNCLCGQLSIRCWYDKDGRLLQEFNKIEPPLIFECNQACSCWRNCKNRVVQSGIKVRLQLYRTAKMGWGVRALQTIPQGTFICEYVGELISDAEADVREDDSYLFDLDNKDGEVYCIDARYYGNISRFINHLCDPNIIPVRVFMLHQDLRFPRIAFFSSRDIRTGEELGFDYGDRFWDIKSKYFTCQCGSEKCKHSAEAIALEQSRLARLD
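AlphaScreen detection with an anti-monomethyl H3K9 antibody quantified product after a 2 h room-temperature reaction containing 500 nM biotinylated H3K9 peptide, 20 µM SAM and 20 nM enzyme, which had been preincubated 15 min with compound.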
Sfp inh = qHTS Assay for Inhibitors of Bacillus subtilis Sfp phosphopantetheinyl transferase (PPTase). 4'-phosphopantetheinyl transferase ffp (Bacillus subtilis), Q9F4F7. Biochemical Sfp PPTase activity, qHTS. Potency, µM, usual class: inhibitors. hit rate 3.5% among 310,000;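 also: the enzyme is Sfp with the accession as filed and its product quenches rhodamine fluorescence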
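Fluorescence-quenching assay: 15 nM Sfp-PPTase preincubated 15 min at room temperature with compound, then 5 uM rhodamine-CoA and 12.5 uM BHQ-2-labelled YbbR peptide added. Fluorescence (ex 525/em 598 nm) read at start and after 30 min; difference gives rate.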
L3MBTL1 inh = qHTS Assay for the Inhibitors of L3MBTL1 | AlphaScreen L3MBTL1–H3K9me1 peptide binding | Lethal(3)malignant brain tumor-like protein 1 (Homo sapiens), Q9Y468 | Potency, µM (top dose mostly 57.1 µM), usual class: inhibitors | hit rate 0.66% among 230,000 | AID 485360, 2010; also: nearly all actives have a fitted effect of over 60% in size
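Read-out is AlphaScreen signal from streptavidin donor and nickel chelate acceptor beads (10 ug/mL final each) bridging L3MBTL1 (50 nM) and biotinylated K9-monomethylated H3(1-15) peptide (75 nM), after 30 min compound exposure at room temperature.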
BAZ2B inh = qHTS Assay for Inhibitors of BAZ2B. AID 504333, 2011. Potency, µM (doses to about 114 µM), most hits filed as inhibitors. hit rate 4.4% among 360,000. AlphaScreen BAZ2B-H3K14Ac peptide displacement. Bromodomain adjacent to zinc finger domain protein 2B (Homo sapiens), Q9UIF8; also: nearly all actives have a fitted effect of over 60% in size
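In this displacement format the biotinylated H3(5-23) peptide acetylated at Lys14 serves as ligand at 50 nM, with BAZ2B at 50 nM in PBS pH 7.4 containing 0.01% Tween-20. Donor and acceptor beads are 10 ug/mL final.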
JMJD2A Tudor inh = qHTS Assay for Inhibitors of JMJD2A-Tudor Domain. Lysine-specific demethylase 4A (Homo sapiens), O75164. AlphaScreen JMJD2A-Tudor / H3K4me3 peptide binding. Potency, µM (top dose mostly 114 µM), actives largely listed as inhibitors. hit rate 4.4% among 390,000. AID 504339, 2011; also: nearly all actives have a fitted effect of over 50% in size
HP1b binding inh = HTS for Inhibitors of HP1-beta Chromodomain Interactions with Methylated Histone Tails | AID 540317, 2011 | hit rate 0.56% among 390,000 | Chromobox protein homolog 1 (Homo sapiens), P83916 | Potency, µM (top dose mostly 114 µM), most hits filed as inhibitors | AlphaScreen HP1-beta / biotin-H3K9me3 peptide binding; also: nearly all actives have a fitted effect of over 70% in size
Target sequence (P83916 whole entry, looked up): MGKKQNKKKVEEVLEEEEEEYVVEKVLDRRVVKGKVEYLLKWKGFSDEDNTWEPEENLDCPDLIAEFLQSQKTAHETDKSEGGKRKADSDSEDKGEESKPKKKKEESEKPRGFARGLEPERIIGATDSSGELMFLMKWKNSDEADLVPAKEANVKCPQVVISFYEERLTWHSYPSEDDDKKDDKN
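HP1-beta protein (50 nM final) preincubated 30 min at room temperature with biotinylated H3(1-18)K9me3 peptide (50 nM) in PBS pH 7.4, 0.01% Tween-20, then compound added for 30 min. AlphaScreen streptavidin donor/nickel chelate acceptor beads (10 ug/mL final), 30 min dark, luminescence read.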
Large screens that a line does not name were inactive; ! = not confirmed by another sample. Most compounds without a hit are left out; they make up all but 12% or so of the library. Calls follow the shape of the dose curve; as a rule, active = well fitted curve in the direction sought with a large enough effect; inconclusive = small, poorly fitted or top-dose-only effect, or another doubt; inactive = no such curve, though single readings can be large; an effect the other way counts as inactive or inconclusive.

O=C(c1cccs1)c1coc2ccc(O)c(CN(CCO)CCO)c12	G9a inh 39.8µM (no result: L3MBTL1 inh)
CN1N=C(C(=O)N2CCc3c([nH]c4ccccc34)C2c2ccccc2Cl)CCC1=O (configuration not stated)	G9a inh inconclusive, JMJD2A Tudor inh 31.6µM
O=C(CCCCCn1c(=O)c2sccc2n(Cc2ccc(Cl)cc2)c1=O)NCc1ccc2c(c1)OCO2	none (no result: Sfp inh, L3MBTL1 inh)
CCCCCn1c(CCCNC(=O)c2ccc(Cl)cc2)nc2ccccc21	none (no result: Sfp inh, L3MBTL1 inh)
COc1ccc(C)cc1S(=O)(=O)N1CCN(C(=O)c2ncoc2-c2ccccc2C)CC1	none (no result: L3MBTL1 inh)
COCCNC(=S)NCc1ccc2[nH]c3c(c2c1)CCCC3	G9a inh 45µM, JMJD2A Tudor inh 56µM (no result: L3MBTL1 inh, BAZ2B inh)
CCc1ccc(-n2c(=O)c3sc4ccccc4c3n(CC(=O)N(CC)Cc3ccccc3)c2=O)cc1	none (no result: Sfp inh, L3MBTL1 inh)
Cc1ccc(-n2cccc2C(=S)N=P(N(C)C)(N(C)C)N(C)C)cc1	G9a inh inconclusive, Sfp inh inconclusive, BAZ2B inh inconclusive, JMJD2A Tudor inh 35µM
Cc1ccc(OCCCCn2c(-c3ccc(Cl)cc3)nc3ccccc3c2=O)cc1	none (no result: Sfp inh, L3MBTL1 inh)
CC(C)(C)CC(=O)NCC(c1ccc2c(c1)OCO2)N1CCN(c2ccccc2)CC1 (configuration not stated)	none (no result: Sfp inh, L3MBTL1 inh)
COc1cc(NC(=S)Nc2cccc(C)n2)cc(OC)c1OC	none
OC(CNCCc1ccc(Cl)cc1)COc1ccc2ccccc2c1 (configuration not stated)	Sfp inh 31.6µM, BAZ2B inh inconclusive (no result: L3MBTL1 inh)
COc1ccc(N2CCN(C(C)C(=O)N3CCCC3)CC2)cc1 (configuration not stated)	G9a inh inconclusive, Sfp inh inconclusive, BAZ2B inh 31.6µM, JMJD2A Tudor inh 0.794µM, HP1b binding inh inconclusive
COCc1cc(=O)n2[nH]c(SC)nc2n1	none (no result: L3MBTL1 inh)
Cc1cc(C)c2c(CC(=O)Nc3ccc(S(=O)(=O)Nc4nc(C)cc(C)n4)cc3)coc2c1	G9a inh 14µM (no result: Sfp inh, L3MBTL1 inh)
CC(C)Cn1c(N)c(C(=O)COC(=O)c2cc(-c3ccco3)nc3ccccc23)c(=O)n(C)c1=O	G9a inh inconclusive, Sfp inh 20µM!, L3MBTL1 inh 8.91µM, BAZ2B inh 79.4µM, JMJD2A Tudor inh 39.8µM, HP1b binding inh inconclusive
Cc1ccc(N/N=C/c2c(C)c(C#N)c(=O)n(C)c2O)cc1C	G9a inh 0.79µM, Sfp inh 13µM, BAZ2B inh 56µM, JMJD2A Tudor inh 11µM
Cc1c(Cl)cccc1NC(=O)CNC(=O)CCCc1nc2ccccc2c(=O)[nH]1	G9a inh 44.7µM (no result: Sfp inh)
O=C(NCCO)c1ccc2[nH]c3c(c2c1)CCCC3	G9a inh inconclusive
O=C(CSC1=NNC(c2ccccn2)S1)Nc1ccc(C(F)(F)F)cc1 (configuration not stated)	BAZ2B inh 56µM, JMJD2A Tudor inh 40µM (no result: L3MBTL1 inh)
O=C1C(Nc2ccc(O)cc2)=C/C(=N/S(=O)(=O)c2cccs2)c2ccccc21	G9a inh 11.2µM, L3MBTL1 inh 12.6µM, BAZ2B inh 7.94µM, JMJD2A Tudor inh 20µM, HP1b binding inh inconclusive
COc1ccc(OC)c(-n2c(=S)[nH]c3c(sc(=S)n3-c3ccccc3C)c2=O)c1	BAZ2B inh inconclusive, JMJD2A Tudor inh 89µM (no result: L3MBTL1 inh)
COc1ccc(S(=O)(=O)N2CCCCC2)cc1NC(=O)CCc1nc2ccccc2c(=O)[nH]1	G9a inh inconclusive (no result: Sfp inh)
Cc1noc(NS(=O)(=O)c2ccc(N/C=C/C(=O)c3ccc4c(c3)OCO4)cc2)c1C	G9a inh 79µM, BAZ2B inh inconclusive
CCc1ccccc1NC(=O)CC1NCCNC1=O (configuration not stated)	none (no result: Sfp inh, L3MBTL1 inh)
Cc1ccc(S(=O)(=O)N(C)CCCN(C)c2nc(-c3cccs3)nc3ccccc23)cc1	none (no result: G9a inh, Sfp inh, L3MBTL1 inh, BAZ2B inh)
Cn1nnnc1SCCCNCc1ccccc1OCc1ccc(Cl)cc1	BAZ2B inh inconclusive (no result: Sfp inh, L3MBTL1 inh)
CC(C)(C)C(=O)NC(=S)Nc1ccccn1	none
O=C(CCC(=O)NCc1ccccc1)NCc1ccccc1	G9a inh inconclusive
Cc1ccc(NC(=S)NCc2ccc3[nH]c4c(c3c2)CCCC4)cc1	G9a inh 45µM, L3MBTL1 inh inconclusive, BAZ2B inh 35µM, JMJD2A Tudor inh 50µM, HP1b binding inh inconclusive
O=C(/C=C/c1ccc([N+](=O)[O-])cc1)c1cccnc1	G9a inh inconclusive, Sfp inh 18µM, JMJD2A Tudor inh inconclusive
